Results from PubChem BioAssay (NCATS).
Inconclusive results are not listed. Unless noted, calls come from the whole dose curve; as a rule, active = well fitted curve in either direction with a large enough effect (not every such curve was filed as active); inconclusive = small, poorly fitted or top-dose-only effect, or another doubt; inactive = flat fitted curve, though single readings scatter.

Experiments:
[1] = AP1 Signaling Pathway (AID 357); conditions: ME-180 AP-1-bla reporter, EGF-induced, beta-lactamase ratio, 5 h; at 17.2 µM (top of the series) unless noted;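 note: ME-180 reporter cells stimulated with EGF at its EC50 level; % is set by controls: 0 for no effect and ±100 for the full control effect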
How it was run: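 AP-1-bla ME-180 cells, Opti-MEM + 0.5% dialyzed FBS, plated overnight 37 °C. Cpd titration + EC50 EGF, 5 h 37 °C. CCF4 2.5 h RT; ex 405, em 460/530 ratio → %activity, AC50.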

[2] = NFAT Signaling Pathway (AID 444); conditions: Jurkat NFAT-bla M1, carbachol, beta-lactamase ratio, 5 h; at 17.2 µM (top of the series) unless noted;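 note: carbachol stimulus at about its EC50 of 1 µM final; % is set by controls: 0 for no effect and ±100 for the full control effect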
How it was run: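 Jurkat cells carrying an NFAT-driven β-lactamase reporter and co-transfected muscarinic M1 receptor were treated with compound plus carbachol (1 uM final, an EC50 level) for 5 h at 37 °C. CCF4 loading followed for 1 h at RT; 460/530 nm ratio gave %activity.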

[3] = Stat Signaling Pathway (AID 446); conditions: ME-180 (cervical carcinoma) SIE beta-lactamase reporter, IL-6 stimulated, 5 h; at 17.2 µM (top of the series) unless noted;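 note: ME-180 cervical cancer cells given 40 pM IL-6 alongside compound; SIE-controlled beta-lactamase reporter measured as 460/530 nm FRET emission ratio; % is set by controls: 0 for no effect and ±100 for the full control effect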
How it was run: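 Normalization used AC90 stimulation (300 pM IL-6) and AC90 inhibition (125 nM pan-JAK inhibitor at 40 pM IL-6). The underlying signal is SIE-driven beta-lactamase in ME-180 cells after 5 h IL-6 exposure with compound.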

[4] = biological target: Glucocorticoid receptor (Homo sapiens) (UniProt P04150); assay: GR-GFP Redistribution (AID 450;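 active = compounds whose dose series gives a full or clear partial fitted curve of increased nuclear translocation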; note: potency is the fitted concentration of half-maximal effect)
Chain of Glucocorticoid receptor (Homo sapiens) (P04150 whole entry, looked up): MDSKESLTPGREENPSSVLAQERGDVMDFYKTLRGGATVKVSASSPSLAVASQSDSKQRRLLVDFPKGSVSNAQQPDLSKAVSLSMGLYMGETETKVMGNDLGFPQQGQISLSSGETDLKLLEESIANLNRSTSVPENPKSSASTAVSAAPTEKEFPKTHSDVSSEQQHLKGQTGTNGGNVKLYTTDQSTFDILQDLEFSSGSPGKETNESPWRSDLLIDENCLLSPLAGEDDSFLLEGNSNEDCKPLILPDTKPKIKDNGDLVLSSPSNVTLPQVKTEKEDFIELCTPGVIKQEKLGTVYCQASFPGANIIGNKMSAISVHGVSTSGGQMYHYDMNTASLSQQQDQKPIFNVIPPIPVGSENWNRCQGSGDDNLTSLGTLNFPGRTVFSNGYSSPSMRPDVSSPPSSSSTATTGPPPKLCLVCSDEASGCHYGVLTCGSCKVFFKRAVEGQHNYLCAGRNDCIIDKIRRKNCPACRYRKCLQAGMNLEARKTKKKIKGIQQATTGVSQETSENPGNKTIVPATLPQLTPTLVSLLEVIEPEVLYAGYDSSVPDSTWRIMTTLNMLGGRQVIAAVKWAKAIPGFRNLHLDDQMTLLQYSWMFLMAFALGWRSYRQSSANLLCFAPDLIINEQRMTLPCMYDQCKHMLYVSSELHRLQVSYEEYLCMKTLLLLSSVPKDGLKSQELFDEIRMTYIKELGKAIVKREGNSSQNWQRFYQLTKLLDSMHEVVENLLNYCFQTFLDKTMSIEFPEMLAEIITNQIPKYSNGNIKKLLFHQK

CCCc1cc(NCCN2CCOCC2)n2c(nc3ccccc32)c1C#N
inactive: activity change, negative = inhibition [1] -11.4% | activity change, negative = inhibition [2] 9.42% | activity, negative = inhibition [3] -2.52% | Potency [4] > 20.6 µM

CC1=C(C(=O)Nc2ccccc2)C(c2ccncc2)C(C#N)=C(SCC(=O)NC(C)C)N1 (stereo not given)
inactive: activity change, negative = inhibition [1] -5.76% | activity change, negative = inhibition [2] 1.05% | activity, negative = inhibition [3] -4.3% | Potency [4] > 20.6 µM

CCOC(=O)CC1=C(C(=O)OCC)C(c2cc(OC)c(OC)cc2OC)C(C#N)=C(N)O1 (stereo not given)
inactive: activity change, negative = inhibition [1] 0.567% | activity change, negative = inhibition [2] -1.8% | activity, negative = inhibition [3] 10.5% | Potency [4] > 20.6 µM

CN1C(=S)SC(N(O)C(=O)Nc2ccccc2)C1(C)C (stereo not given)
inactive: activity change, negative = inhibition [1] 1.19% | activity change, negative = inhibition [2] -13.4% | activity, negative = inhibition [3] 2.19% | Potency [4] > 20.6 µM

Cc1cc(=O)oc(C)c1C(=O)N1CCN(C)CC1
inactive: activity change, negative = inhibition [1] 5.91% | activity change, negative = inhibition [2] 17.3% | activity, negative = inhibition [3] 5.89% | Potency [4] > 20.6 µM

CCOC(=O)Cn1nc(C)c2ccccc2c1=O
inactive: activity change, negative = inhibition [1] 5.31% | activity change, negative = inhibition [2] 3.38% | activity, negative = inhibition [3] -2.19% | Potency [4] > 20.6 µM

COc1ccccc1N1CCN(C2CCN(C(=O)c3cc(OC)c(OC)c(OC)c3)CC2)CC1
inactive: activity change, negative = inhibition [1] 12.5% | activity change, negative = inhibition [2] 4.07% | activity, negative = inhibition [3] 10.4% | Potency [4] > 20.6 µM

O=C(NCC(F)(F)F)Nc1nnc(C(F)(F)F)s1
inactive: activity change, negative = inhibition [1] -9.88% | activity change, negative = inhibition [2] -2.8% | activity, negative = inhibition [3] -4.37% | Potency [4] > 20.6 µM

Cc1c(O)c(CN2CCCC(C)C2)cc2c3c(c(=O)oc12)CCC3 (stereo not given)
inactive: activity change, negative = inhibition [1] 13.2% | activity change, negative = inhibition [2] -10.5% | activity, negative = inhibition [3] 6.92% | Potency [4] > 20.6 µM

O=c1cc(O)nc2n1CCCS2
inactive: activity change, negative = inhibition [1] 5% | activity change, negative = inhibition [2] -0.525% | activity, negative = inhibition [3] -1.13% | Potency [4] > 20.6 µM

Cc1ccc(C)c(OCc2nnc(NC(=O)c3ccco3)s2)c1
inactive: activity change, negative = inhibition [1] -0.273% | activity change, negative = inhibition [2] 9.32% | activity, negative = inhibition [3] -9.58% | Potency [4] > 20.6 µM

CCOC(=O)c1c(C)cccc1OCC(N)=O
inactive: activity change, negative = inhibition [1] -9.84% | activity change, negative = inhibition [2] 0.392% | activity, negative = inhibition [3] -2.4% | Potency [4] > 20.6 µM

CC12CCC(C(=O)NCCCN3CCOCC3)(OC1=O)C2(C)C (stereo not given)
inactive: activity change, negative = inhibition [1] 12% | activity change, negative = inhibition [2] 10.5% | activity, negative = inhibition [3] 3.88% | Potency [4] > 20.6 µM

Cn1c(Cn2cnc(Cl)c2Cl)nc2ccccc21
inactive: activity change, negative = inhibition [1] 2.26% | activity change, negative = inhibition [2] -0.211% | activity, negative = inhibition [3] 7.94% | Potency [4] > 20.6 µM

CCN(CC)CCN1C(=O)C(=O)/C(=C(/O)c2ccc(F)cc2)C1c1ccncc1 (stereo not given)
inactive: activity change, negative = inhibition [1] -7.07% | activity change, negative = inhibition [2] 17.1% | activity, negative = inhibition [3] 1.89% | Potency [4] > 20.6 µM

COc1cccc(C2/C(=C(\O)c3ccc(OC)c(OC)c3)C(=O)C(=O)N2c2cc(C)on2)c1 (stereo not given)
inactive: activity change, negative = inhibition [1] -7.94% | activity change, negative = inhibition [2] 6.78% | activity, negative = inhibition [3] -8.6% | Potency [4] > 20.6 µM

CCOC(=O)c1c(NC(=O)CN2CCOCC2)sc2c1CC(C)(C)OC2
inactive: activity change, negative = inhibition [1] -15.6% | activity change, negative = inhibition [2] 12.7% | activity, negative = inhibition [3] -6.32% | Potency [4] > 20.6 µM

CCOC(=O)CSC1=C(C#N)C(c2ccc(C)cc2)C(C(=O)OC)C(=O)N1 (stereo not given)
inactive: activity change, negative = inhibition [1] 8.51% | activity change, negative = inhibition [2] 6.97% | activity, negative = inhibition [3] -7.08% | Potency [4] > 20.6 µM

CCCC(C)n1[nH]c(=O)cc1N (stereo not given)
inactive: activity change, negative = inhibition [1] 11.2% | activity change, negative = inhibition [2] 8.48% | activity, negative = inhibition [3] 3.57% | Potency [4] > 20.6 µM

CC1(C)NC(=O)N(CC(O)COc2cc3ccccc3cc2C(=O)N2CCCCC2)C1=O (stereo not given)
inactive: activity change, negative = inhibition [1] -6.63% | activity change, negative = inhibition [2] 8.86% | activity, negative = inhibition [3] -3.07% | Potency [4] > 20.6 µM

Cc1nnc(C)n1/N=C/c1cccn1C
inactive: activity change, negative = inhibition [1] 4.24% | activity change, negative = inhibition [2] 13.1% | activity, negative = inhibition [3] -1.54% | Potency [4] > 20.6 µM

Cc1cc(C)nc(NC2=NCC(=O)N2c2ccc(Cl)cc2)n1
inactive: activity change, negative = inhibition [1] 0.0978% | activity change, negative = inhibition [2] -13.8% | activity, negative = inhibition [3] 5.94% | Potency [4] > 20.6 µM

CCCSc1nnc2n(Cc3ccccc3)c(=O)c3c4c(sc3n12)CCC4
inactive: activity change, negative = inhibition [1] 27.1% | activity change, negative = inhibition [2] 0.0627% | activity, negative = inhibition [3] -7.18% | Potency [4] > 20.6 µM

CCOC(=O)c1sc(-n2[nH]c(C)cc2=O)nc1C
inactive: activity change, negative = inhibition [1] -2.34% | activity change, negative = inhibition [2] 8.32% | activity, negative = inhibition [3] 1.64% | Potency [4] > 20.6 µM

CC1(C)Cc2c(c(N3CCOCC3)nc3snc(Br)c23)CO1
inactive: activity change, negative = inhibition [1] -5.9% | activity change, negative = inhibition [2] -26.2% | activity, negative = inhibition [3] 13.2% | Potency [4] > 20.6 µM
